Records with an inconclusive call do not appear. Active and inactive are the calls of the source. Rule for the calls: active = hit-call score of the fitted dose curve at least 0.9, where 1 is the maximum; inconclusive = response in the unintended direction; inactive = score below 0.9.

Our source for the outcome and AC50 values is PubChem BioAssay (EPA / NIEHS).

In test [1] the target is human Janus Kinase 2 (Jak2), JAK2 (gene 3717) (UniProt O60674). Kind of test: NVS_ENZ_hJak2: NovaScreen (NVS) Enzymatic Assay for human Janus Kinase 2 (Jak2) (AID 2283169). The essentials: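 Single-point duplicate screen at 25 uM, with hits run in concentration series to a 50 uM top dose. Substrate-product separation by mobility shift with fluorescence detection, 1 h post-dosing; DMSO baseline.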
Chain of human Janus Kinase 2 (Jak2), JAK2 (gene 3717) (O60674 whole entry, looked up): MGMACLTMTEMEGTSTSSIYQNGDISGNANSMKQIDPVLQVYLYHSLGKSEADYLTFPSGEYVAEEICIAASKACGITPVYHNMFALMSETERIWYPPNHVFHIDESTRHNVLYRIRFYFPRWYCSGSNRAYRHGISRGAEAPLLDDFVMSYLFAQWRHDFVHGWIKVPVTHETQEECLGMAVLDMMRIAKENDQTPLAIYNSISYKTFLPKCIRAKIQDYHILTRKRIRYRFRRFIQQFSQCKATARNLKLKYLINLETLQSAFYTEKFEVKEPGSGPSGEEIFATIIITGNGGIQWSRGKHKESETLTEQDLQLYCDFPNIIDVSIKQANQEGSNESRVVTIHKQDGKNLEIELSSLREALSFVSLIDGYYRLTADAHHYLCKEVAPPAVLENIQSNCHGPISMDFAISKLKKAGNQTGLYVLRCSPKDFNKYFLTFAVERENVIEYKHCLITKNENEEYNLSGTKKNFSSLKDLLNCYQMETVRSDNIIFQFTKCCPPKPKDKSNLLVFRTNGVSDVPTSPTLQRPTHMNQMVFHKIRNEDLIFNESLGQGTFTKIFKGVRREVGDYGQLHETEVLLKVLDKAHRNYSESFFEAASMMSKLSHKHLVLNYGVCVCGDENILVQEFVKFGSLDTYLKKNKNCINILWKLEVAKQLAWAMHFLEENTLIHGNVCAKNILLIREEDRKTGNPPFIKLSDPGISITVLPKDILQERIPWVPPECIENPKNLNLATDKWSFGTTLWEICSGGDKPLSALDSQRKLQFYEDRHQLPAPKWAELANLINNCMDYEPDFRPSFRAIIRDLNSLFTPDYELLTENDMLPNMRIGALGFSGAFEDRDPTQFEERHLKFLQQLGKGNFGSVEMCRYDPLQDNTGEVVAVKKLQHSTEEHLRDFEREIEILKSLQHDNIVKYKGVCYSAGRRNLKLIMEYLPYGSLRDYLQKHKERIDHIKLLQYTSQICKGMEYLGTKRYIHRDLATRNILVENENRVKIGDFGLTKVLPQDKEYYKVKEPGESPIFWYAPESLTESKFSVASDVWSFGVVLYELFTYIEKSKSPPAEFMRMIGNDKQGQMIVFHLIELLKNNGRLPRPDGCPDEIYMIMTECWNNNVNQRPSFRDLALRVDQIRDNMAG

Test [2] concerns the target human MET Proto-Oncogene, Receptor Tyrosine Kinase (MET), MET (gene 4233) (UniProt P08581). Kind of test: NVS_ENZ_hMet: NovaScreen (NVS) Enzymatic Assay for human MET Proto-Oncogene, Receptor Tyrosine Kinase (MET) (AID 2283180). The essentials: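 Hits from a 25 uM duplicate screen were retested in concentration series up to 50 uM. Enzyme activity was measured by fluorescence after electrophoretic separation of product from substrate, 1 h after compound addition, relative to DMSO.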

For test [3], the target named is Collagenase 3 (Homo sapiens) (UniProt P45452). Description: NVS_ENZ_hMMP13: NovaScreen (NVS) Enzymatic Assay for human Matrix Metalloproteinase-13 (MMP13) (AID 2283182). The essentials: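 Recombinant MMP13 cleaving fluorescent substrate, cell-free, measured 1 h after dosing. Primary duplicate screen at 25 uM; actives tested in concentration-response up to 50 uM; loss of signal relative to DMSO.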

The target in test [4] is human Matrix Metalloproteinase-2 (MMP2), MMP2 (gene 4313) (UniProt P08253). Description: NVS_ENZ_hMMP2: NovaScreen (NVS) Enzymatic Assay for human Matrix Metalloproteinase-2 (MMP2) (AID 2283184). The method in brief: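 Compounds first screened in duplicate at a single 25 uM, with actives followed up in concentration series. Recombinant human MMP2 cleaves a fluorogenic substrate; fluorescence taken at 1 h, inhibition fitted relative to DMSO.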
Chain of human Matrix Metalloproteinase-2 (MMP2), MMP2 (gene 4313) (P08253 whole entry, looked up): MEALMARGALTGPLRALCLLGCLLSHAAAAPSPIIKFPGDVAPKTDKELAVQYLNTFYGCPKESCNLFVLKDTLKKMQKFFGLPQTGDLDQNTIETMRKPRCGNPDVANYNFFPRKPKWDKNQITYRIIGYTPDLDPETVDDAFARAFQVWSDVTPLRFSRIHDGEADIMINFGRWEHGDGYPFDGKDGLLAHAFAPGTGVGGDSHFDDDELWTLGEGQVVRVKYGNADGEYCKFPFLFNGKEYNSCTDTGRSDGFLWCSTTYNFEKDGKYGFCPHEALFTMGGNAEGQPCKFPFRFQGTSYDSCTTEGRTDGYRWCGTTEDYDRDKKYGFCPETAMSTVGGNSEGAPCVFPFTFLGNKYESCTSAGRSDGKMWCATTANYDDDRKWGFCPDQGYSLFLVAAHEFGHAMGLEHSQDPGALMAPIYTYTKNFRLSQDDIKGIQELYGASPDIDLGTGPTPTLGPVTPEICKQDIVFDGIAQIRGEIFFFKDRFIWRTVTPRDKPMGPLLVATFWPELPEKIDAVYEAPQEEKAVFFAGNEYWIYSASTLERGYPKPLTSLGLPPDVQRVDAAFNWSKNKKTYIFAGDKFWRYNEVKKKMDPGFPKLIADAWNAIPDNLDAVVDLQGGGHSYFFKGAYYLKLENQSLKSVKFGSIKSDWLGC

The target in test [5] is human Matrix Metalloproteinase-3 (MMP3), MMP3 (gene 4314) (UniProt P08254). Description: NVS_ENZ_hMMP3: NovaScreen (NVS) Enzymatic Assay for human Matrix Metalloproteinase-3 (MMP3) (AID 2283185). The essentials: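 Fluorescent substrate turnover by recombinant MMP3 read after 1 h, signal loss scored against DMSO. Compounds first run in duplicate at 25 uM single dose, then actives confirmed by concentration series.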
Chain of human Matrix Metalloproteinase-3 (MMP3), MMP3 (gene 4314) (P08254 whole entry, looked up): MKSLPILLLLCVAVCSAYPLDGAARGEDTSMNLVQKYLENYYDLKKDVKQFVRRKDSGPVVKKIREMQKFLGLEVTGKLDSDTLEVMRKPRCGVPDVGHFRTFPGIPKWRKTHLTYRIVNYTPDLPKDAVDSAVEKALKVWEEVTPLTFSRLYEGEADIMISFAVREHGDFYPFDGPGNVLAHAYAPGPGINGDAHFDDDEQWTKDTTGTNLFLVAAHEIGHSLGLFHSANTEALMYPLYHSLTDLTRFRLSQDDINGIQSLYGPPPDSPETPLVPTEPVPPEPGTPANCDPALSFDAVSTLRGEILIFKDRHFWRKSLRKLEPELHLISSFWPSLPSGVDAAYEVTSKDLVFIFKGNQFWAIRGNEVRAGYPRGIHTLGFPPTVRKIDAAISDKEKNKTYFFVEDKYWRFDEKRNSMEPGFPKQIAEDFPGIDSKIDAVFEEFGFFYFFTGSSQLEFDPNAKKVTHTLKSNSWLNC

The target in test [6] is human Matrix Metalloproteinase-7 (MMP7), MMP7 (gene 4316) (UniProt P09237). Kind of test: NVS_ENZ_hMMP7: NovaScreen (NVS) Enzymatic Assay for human Matrix Metalloproteinase-7 (MMP7) (AID 2283183). The method in brief: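 Compounds first tested at 25 uM in duplicate, then at up to 50 uM in concentration series if active. Protease activity measured by fluorescence intensity 1 h after dosing, with fitting relative to DMSO.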
Chain of human Matrix Metalloproteinase-7 (MMP7), MMP7 (gene 4316) (P09237 whole entry, looked up): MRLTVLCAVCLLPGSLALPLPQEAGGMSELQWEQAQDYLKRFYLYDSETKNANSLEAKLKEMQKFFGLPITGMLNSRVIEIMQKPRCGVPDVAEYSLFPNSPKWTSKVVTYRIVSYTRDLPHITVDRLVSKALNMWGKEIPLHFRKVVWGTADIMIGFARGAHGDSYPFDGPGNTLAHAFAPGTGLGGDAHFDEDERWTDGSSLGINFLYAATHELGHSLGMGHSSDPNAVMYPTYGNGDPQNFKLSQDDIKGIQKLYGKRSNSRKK

The target of test [7] is human p21 Activated Kinase 4 (PAK4), PAK4 (gene 10298) (UniProt O96013). Kind of test: NVS_ENZ_hPAK4: NovaScreen (NVS) Enzymatic Assay for human p21 Activated Kinase 4 (PAK4) (AID 2283189). The essentials: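 Extracted PAK4 enzyme activity read by fluorescence with mobility-shift separation 1 h after chemical addition. Duplicate single-concentration screen at 25 uM, DMSO as negative control.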
Chain of human p21 Activated Kinase 4 (PAK4), PAK4 (gene 10298) (O96013 whole entry, looked up): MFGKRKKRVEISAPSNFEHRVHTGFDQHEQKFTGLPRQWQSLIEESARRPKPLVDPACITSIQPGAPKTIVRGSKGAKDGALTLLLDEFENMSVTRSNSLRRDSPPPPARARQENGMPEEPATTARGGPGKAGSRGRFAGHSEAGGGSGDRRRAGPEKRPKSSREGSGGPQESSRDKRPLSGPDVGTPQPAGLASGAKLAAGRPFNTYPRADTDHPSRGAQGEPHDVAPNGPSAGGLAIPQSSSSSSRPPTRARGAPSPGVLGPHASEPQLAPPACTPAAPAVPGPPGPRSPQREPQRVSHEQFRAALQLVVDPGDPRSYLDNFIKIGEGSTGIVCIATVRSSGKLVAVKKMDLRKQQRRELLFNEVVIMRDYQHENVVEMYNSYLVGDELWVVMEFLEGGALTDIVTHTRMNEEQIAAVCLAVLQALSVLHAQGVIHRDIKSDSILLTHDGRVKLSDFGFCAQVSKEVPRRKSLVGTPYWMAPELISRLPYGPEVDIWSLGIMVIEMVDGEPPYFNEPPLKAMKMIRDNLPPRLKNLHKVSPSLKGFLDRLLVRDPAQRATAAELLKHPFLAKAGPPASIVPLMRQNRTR

Chain of human MET Proto-Oncogene, Receptor Tyrosine Kinase (MET), MET (gene 4233) (P08581 whole entry, looked up): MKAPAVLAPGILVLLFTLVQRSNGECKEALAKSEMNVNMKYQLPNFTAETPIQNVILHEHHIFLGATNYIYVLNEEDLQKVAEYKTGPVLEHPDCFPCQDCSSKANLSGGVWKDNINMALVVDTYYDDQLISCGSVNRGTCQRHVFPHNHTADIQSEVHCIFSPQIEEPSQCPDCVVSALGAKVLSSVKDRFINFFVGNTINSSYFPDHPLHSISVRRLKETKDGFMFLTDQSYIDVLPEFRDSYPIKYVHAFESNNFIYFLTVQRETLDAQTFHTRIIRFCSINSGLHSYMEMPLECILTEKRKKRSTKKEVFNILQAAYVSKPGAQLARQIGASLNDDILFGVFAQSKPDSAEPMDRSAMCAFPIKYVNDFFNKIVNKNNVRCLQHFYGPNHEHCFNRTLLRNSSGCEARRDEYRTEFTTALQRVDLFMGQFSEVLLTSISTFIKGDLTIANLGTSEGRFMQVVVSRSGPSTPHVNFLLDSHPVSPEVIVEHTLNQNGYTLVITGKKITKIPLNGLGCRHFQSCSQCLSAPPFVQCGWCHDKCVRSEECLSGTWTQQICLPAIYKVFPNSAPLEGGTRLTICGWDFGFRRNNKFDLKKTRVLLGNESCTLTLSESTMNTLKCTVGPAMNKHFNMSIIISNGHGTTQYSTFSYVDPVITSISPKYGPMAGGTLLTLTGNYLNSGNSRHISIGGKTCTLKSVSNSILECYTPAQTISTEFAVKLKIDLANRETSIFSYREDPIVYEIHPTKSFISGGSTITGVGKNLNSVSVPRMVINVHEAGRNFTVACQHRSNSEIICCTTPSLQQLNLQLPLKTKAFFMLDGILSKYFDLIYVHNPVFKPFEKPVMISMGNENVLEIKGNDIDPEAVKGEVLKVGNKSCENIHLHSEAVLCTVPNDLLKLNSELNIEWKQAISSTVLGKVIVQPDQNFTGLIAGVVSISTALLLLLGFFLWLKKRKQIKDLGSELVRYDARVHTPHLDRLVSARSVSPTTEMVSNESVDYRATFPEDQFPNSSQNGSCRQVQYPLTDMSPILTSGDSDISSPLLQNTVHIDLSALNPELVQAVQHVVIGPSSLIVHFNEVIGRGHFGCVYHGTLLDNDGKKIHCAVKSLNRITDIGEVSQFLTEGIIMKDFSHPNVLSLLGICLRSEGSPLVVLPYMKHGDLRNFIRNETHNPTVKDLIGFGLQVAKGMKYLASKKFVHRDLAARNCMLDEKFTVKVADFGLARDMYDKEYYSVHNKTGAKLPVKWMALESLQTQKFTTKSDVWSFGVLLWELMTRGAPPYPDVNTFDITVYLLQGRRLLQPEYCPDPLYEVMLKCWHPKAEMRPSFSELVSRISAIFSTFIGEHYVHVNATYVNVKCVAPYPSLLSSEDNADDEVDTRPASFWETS

In the case of `Cn1sc(Cl)cc1=O`, the call in test [1] was inactive.

For `CC(C)(C)c1cc(O)ccc1O`, in test [2], the compound was called inactive.

Regarding `O=C(O)C(F)(F)C(F)(F)C(F)(F)C(F)(F)C(F)(F)C(F)(F)C(F)(F)C(F)(F)C(F)(F)C(F)(F)F`, the results for the AC50 in test [3], in test [4] and in test [5] were 23.3 µM (active), 21.9 µM (active) and 10.3 µM (active), respectively.

Take `COc1cc(-c2ccc(N)c(OC)c2)ccc1N`: the figures for the AC50 in test [3] and in test [4] were 17.9 µM (active) and 7.86 µM (active), respectively.

Turning to `O=C1C2(Cl)C3(Cl)C4(Cl)C(Cl)(Cl)C5(Cl)C3(Cl)C1(Cl)C5(Cl)C24Cl` (stereo not given), the AC50 in test [6] is 5.85 µM (active).

For the compound `CC(C)(OO)c1ccccc1`, in test [7], the compound was classed as inactive.

As to `C[C@]12CCC(=O)C[C@@H]1CC[C@@H]1[C@@H]2CC[C@]2(C)[C@@H](O)CC[C@@H]12`, the compound was classed as inactive in test [7].
